Experimental data: PubChem BioAssay AID504692 (The Scripps Research Institute Molecular Screening Center, 2011)
Screen size: about 340,000 compounds; about 2,000 (0.59%) were called active. The sample as a whole holds a higher share of actives than the screen did. Values without a mark were called inactive. No stated cut-off is given here; in the data, active means activation mostly above about 9.5% (no sharp cut-off); inactive means mostly below about 7.6%.

These compounds were tested against 5-hydroxytryptamine receptor 5A (Homo sapiens) (UniProt P47898) (assay: HTR5A agonists in luminescence cell assay, primary screen, counter-screen for OPRM1-OPRD1 heterodimer agonist project, full-deck HTS (AID 504692;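 further: 0% = cells with vehicle only and 100% = reference agonist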)). Conditions: cell-based, at 9.3 µM, hits give high values.
5-hydroxytryptamine receptor 5A (Homo sapiens), sequence (P47898 whole entry, looked up): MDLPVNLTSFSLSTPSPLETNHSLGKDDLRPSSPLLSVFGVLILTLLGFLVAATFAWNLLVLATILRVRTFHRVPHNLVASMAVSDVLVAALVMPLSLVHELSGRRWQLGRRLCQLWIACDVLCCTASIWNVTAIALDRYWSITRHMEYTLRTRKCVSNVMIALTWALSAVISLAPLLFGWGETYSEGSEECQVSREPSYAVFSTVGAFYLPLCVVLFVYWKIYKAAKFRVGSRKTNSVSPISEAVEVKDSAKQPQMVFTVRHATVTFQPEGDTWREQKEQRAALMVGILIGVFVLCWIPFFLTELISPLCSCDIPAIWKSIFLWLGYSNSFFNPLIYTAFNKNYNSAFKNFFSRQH

| Compound | activation |
| --- | --- |
| COc1cc(OC)cc(C(=O)Nc2ccc(-c3nc4ccccc4o3)c(O)c2)c1 | 13.9% (active) |
| O=C1[C@@H]2C(Cc3ccc(O)cc3)NC3(C(=O)Nc4ccc(F)cc43)[C@@H]2C(=O)N1c1ccc(F)cc1 (some centres not stated) | 1.44% |
| O=C(/C=C/c1cccc([N+](=O)[O-])c1)NCCSCc1ccco1 | -1.08% |
| COc1ccc(Nc2cc(=O)oc3ccccc23)cc1 | 2.95% |
| Cc1cc(OCCN2CCCC2)ccc1C(C)C | 8.01% |
| CC(CNS(=O)(=O)c1ccc(Br)cc1)CN(C)C (configuration not stated) | 0.38% |
| Cc1ccc(NS(=O)(=O)c2cccs2)cc1S(=O)(=O)N1CCCCCC1 | 0.15% |
| COc1ccc2c(c1)SC(C)CC2=O (configuration not stated) | 10.6% (active) |
| NC(=O)c1ccc(N2CCOCC2)nc1 | 5.3% |
| Cc1ccccc1OCC(=O)Nc1nnc(S(=O)(=O)N2CCCC2)s1 | 4.03% |
| CCN(CC)C(=O)c1nc[nH]c1C(=O)N(C)Cc1ccccc1 | -1.14% |
| O=C(CC1NCCNC1=O)Nc1ccc(Oc2ccccc2)cc1 (configuration not stated) | 1.17% |
| CCOc1ccc(CN(Cc2ccco2)C(c2cccs2)c2nnnn2C(C)(C)C)cc1 (configuration not stated) | -2.19% |
| O=C(Nc1cccc(F)c1)[C@@H]1CCCN1 | 0.12% |
| COC(=O)CSc1nnc(-c2cccnc2)o1 | 0.3% |
| COC(=O)COc1ccc2c(c1C)O/C(=C\c1ccco1)C2=O | -6.31% |
| CCCCCN(C(=O)NC(=O)Nc1ccccc1OC)S(C)(=O)=O | -1.57% |
| CN(Cc1ccccc1F)C(=O)C(Cc1ccccc1)NC(=O)c1ccccc1 (configuration not stated) | -1.74% |
| CCCOc1cccc(C(=O)Nc2ccccc2C(=O)N2CCN(C)CC2)c1 | -7.36% |
| CNc1nnc(-c2ccco2)s1 | 15.4% (active) |
| O=C(CCl)N(Cc1cccc([N+](=O)[O-])c1)c1cccc(Cl)c1 | 40.9% (active) |
| CCOC(=O)c1c(-c2ccc(C)cc2C)csc1NC(=O)CSc1nnnn1C | 0.24% |
| O=C(NCCS(=O)(=O)NCc1ccc(F)cc1)c1ccccc1 | -3.96% |
| CCOc1cc(N2CCOCC2)c(OCC)cc1NC(=O)c1cc(C)nc2ccccc12 | 14.2% (active) |
| COc1cccc(CNCc2ccc3c(c2)OCO3)c1 | 9.7% |
| O=C(COc1ccc(S(=O)(=O)Nc2cccc(C(F)(F)F)c2)cc1)N1CCOCC1 | 1.4% |
| CCC(C)OC(=O)C(C)Oc1ccc(-c2ccccc2)cc1 (configuration not stated) | 3.02% |
